The list is not random: actives were taken first. Their share in the collection is about 2.9%.
Vif inh: HIV Vif self-association inhibitors, primary screen, imaging, HEK293T, single point | HEK293T cells, Vif self-association by quenched fluorescence, 24 h | inhibition, % at 7.49 µM | hit rate 0.35% among 340,000 | AID 602346, 2012; in the data active = inhibition above about 50%, passing the limit was not always enough; inconclusive = no clear call, values can overlap the other calls; inactive = below about 31%
Wnt act: Wnt/beta-catenin pathway activators, primary screen, cell-based, plate reader, single point; Wnt/beta-catenin reporter cell assay, activator; hit rate 1.2% among 300,000; activation, % at 9.35 µM; in the data active = activation above about 30%, passing the limit was not always enough; inconclusive = no clear call, values can overlap the other calls;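 also: 0% = neutral control wells and 100% = positive control wells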
PvdQ acylase: P. aeruginosa PvdQ acylase inhibitors, primary screen, biochemical, fluorescence, plate reader and imaging, single point; inhibition, % at 10 µM; PvdQ acylase [Pseudomonas aeruginosa LESB58]; AID 488965, 2010; purified PvdQ acylase; hit rate 0.063% among 340,000; in the data active = inhibition above about 30%, passing the limit was not always enough; inconclusive = no clear call, values can overlap the other calls;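 also: 0% = vehicle neutral wells and 100% = reference inhibitor wells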
esBAF inh: Bmi1 luciferase reporter increase in mESCs, primary screen, esBAF inhibitor project, mouse ES cells, Bmi1 luciferase knock-in, single point; reporter increase, % at 12.5 µM; 24 h; 100% = twice the neutral-well signal; AID 602393, 2012; hit rate 2% among 350,000; in the data active = activation above about 40%; inconclusive = no clear call, values can overlap the other calls;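 also: 0% = median of the plate's neutral control wells and 100% = double that signal; a rise in the Bmi1 reporter signal indicates esBAF inhibition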
MITF TRPM1 HTS: activators of MITF-driven TRPM1 promoter reporter, primary screen, cell-based, SK-MEL-5, luciferase, single point. SK-MEL-5 TRPM1-promoter luciferase, 24 h; % of positive control, neutral wells = 0. activation, % at 12.5 µM. hit rate 0.75% among 300,000. AID 588334, 2011;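 active = mean activation of at least 80% with every replicate also reaching 80%; inconclusive = mean reaches 80% but some replicate falls short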;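 also: 0% = neutral control wells and 100% = parthenolide positive control wells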
N-glyco inh: increase of ERlucT glycosylation luciferase signal, primary screen, N-linked glycosylation inhibitor project, D54 ERlucT cells, luminescence, set 2; D54 ERlucT glycosylation luciferase reporter, 24 h; percent of 100 nM tunicamycin response; reporter increase, % at 12.5 µM; hit rate 0.23% among 360,000;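 active = mean luciferase reporter signal, scaled so untreated is 0 and the glycosylation-blocking control 100, at or above a set limit in every replicate; inconclusive = mean reaches the limit but not every replicate does; inactive = mean below the limit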;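 also: luciferase carries N-glycosylation sites so blocking glycosylation raises the light; 0% = median of neutral control wells and 100% = median of 100 nM tunicamycin wells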
* marks the source's active call; other numbers are inactive results.

Screening COc1cccc(NC(=O)N2C[C@@H](O)COC[C@@H]3O[C@H](CC(=O)NC4Cc5ccccc5C4)CC[C@H]32)c1 returned esBAF inh -2.
Screening CC(C)OC(=O)CSc1nc2c(cc1C#N)CCCCC2 returned Vif inh 9, Wnt act 10, PvdQ acylase 7, esBAF inh 71*, MITF TRPM1 HTS 34 and N-glyco inh 5.
Screening CCOC(=O)N1CCC2(CC1)CC(=O)c1c(ccc3oc(C(=O)O)c(C)c13)O2 returned Vif inh 18, PvdQ acylase -8, esBAF inh -3, MITF TRPM1 HTS 9 and N-glyco inh 0.
`Cc1ccc(N2CCN(C(=O)c3cn(CC4CCCCC4)nn3)C(C)C2)cc1` (stereo unspecified) gave Vif inh 11, Wnt act 40*, PvdQ acylase 0, MITF TRPM1 HTS 70 and N-glyco inh -7.
CC(=O)c1ccc(/C=C/c2nc3ccccc3n2C)o1 was read as Vif inh 8, Wnt act 35* and N-glyco inh -5.
`O=C(Nc1ccc(N2CCCC2)cc1)c1ccccc1F` gave PvdQ acylase 6, esBAF inh 42*, MITF TRPM1 HTS 61 and N-glyco inh -5.
`CCCCOc1ncnc2c1[nH]c1ccccc12` gave Vif inh 88*, PvdQ acylase -2, esBAF inh -2, MITF TRPM1 HTS -2 and N-glyco inh -1.
CN1C(=O)c2cc(NC(=O)c3ccccc3F)ccc2OC[C@@H]2O[C@H](CC(=O)NCc3ccc4c(c3)OCO4)CC[C@H]21 was read as esBAF inh 5.
Screening CC(C)c1ccc(/C=C2\SC(N3CCCC3)=NC2=O)cc1 returned Vif inh -2, Wnt act 41*, PvdQ acylase 0, MITF TRPM1 HTS 26 and N-glyco inh -2.
Cc1cccc(-n2nc(C)cc2N)c1 was read as Vif inh 18, PvdQ acylase 11, esBAF inh 11, MITF TRPM1 HTS -1 and N-glyco inh 2.
Cc1cc2nc(/C=C/c3nc4cc(C)c(C)cc4[nH]3)[nH]c2cc1C was read as Vif inh -8, Wnt act 7, PvdQ acylase -20, esBAF inh 6, MITF TRPM1 HTS 5 and N-glyco inh -1.
For Cc1ccc(/C=N/N=C/c2ccc(C)cc2)cc1 the results were Vif inh 6, Wnt act 4, PvdQ acylase -11, esBAF inh 57*, MITF TRPM1 HTS -1 and N-glyco inh 2.
O=C(/C=C/c1ccccc1)Nc1cccc(C(=O)NCCCCc2ccccc2)c1 was read as Wnt act 5, PvdQ acylase -17, esBAF inh 43*, MITF TRPM1 HTS 6 and N-glyco inh -3.
Cc1[nH]nc(Nc2ccc(C(C)C)cc2)c1[N+](=O)[O-] was read as Vif inh 3, Wnt act 1, PvdQ acylase -4, esBAF inh 93*, MITF TRPM1 HTS 114* and N-glyco inh -4.
`Nc1nc(-c2ccccc2)cc(-c2ccccc2O)n1` gave Vif inh -7, PvdQ acylase 15, esBAF inh 7, MITF TRPM1 HTS -8 and N-glyco inh 35*.
Screening O=C(CCSc1ccc(Cl)cc1)N1CCOCC1 returned Vif inh -1, Wnt act 25, PvdQ acylase -7, esBAF inh 42* and N-glyco inh 0.
Screening CCOc1cc(N2CCOCC2)c(OCC)cc1NC(=O)c1[nH]c(C)c(C(C)=O)c1C returned Vif inh 8, Wnt act 0, PvdQ acylase -12, esBAF inh -9, MITF TRPM1 HTS 8 and N-glyco inh 29*.
Screening COCCNC(=O)C1CC(c2ccccc2[N+](=O)[O-])=NO1 (stereo unspecified) returned Vif inh -3, Wnt act 0, PvdQ acylase 3, esBAF inh 3, MITF TRPM1 HTS 15 and N-glyco inh 4.
Screening c1csc(-c2nnsc2-c2nc3ccccc3[nH]2)c1 returned Vif inh -20, Wnt act 23, PvdQ acylase -8, esBAF inh 40*, MITF TRPM1 HTS -4 and N-glyco inh 1.
